This is one part of a sample in which hits are shown more often than they occur.
Anaer choline gr: growth inhibitors of anaerobic choline-fed gram-negatives, minimal medium, absorbance. Gram-negative bacterium anaerobic choline minimal medium; stronger effect = lower value. calls only. 0.2% of 55,000 active; call rule not given here
* marks the source's active call; other numbers are inactive results; i = inactive; + = active, no number; ! = a repeat was not active.

SMILES | Anaer choline gr
Cc1ccc(N2CC(c3nc(-c4ccc(N5CCCC5)cc4)no3)CC2=O)cc1 (stereo unspecified) | i
O=C1CCCN1CCCNc1nc(C2CC2)nc2c1CCC2 | i
CCCN1CCN(C(=O)c2cc3sc(C)c(CN4CCCCC4)c3[nH]2)CC1 | i
Oc1ccc(C2NCCc3c2[nH]c2ccc(Cl)cc32)cc1O (stereo unspecified) | i
O=C1Nc2ccccc2C1Cc1ccc(Cl)cc1 (stereo unspecified) | +
CCN(CC)CCCNC(=O)CCCN1C(=O)c2cccnc2Oc2ccc(Cl)cc21 | i
O=S(=O)(c1cn(Cc2noc(-c3ccc(Br)cc3)n2)cn1)N1CCOCC1 | i
COc1cccc(OCC(=O)Nc2cc(C)nn2-c2ncnc3c2cnn3-c2ccc(F)cc2)c1 | i
Cc1sc2cc(C(=O)N3CCC(N4CCCCC4)CC3)[nH]c2c1CN1CCCCC1 | +
CO[C@@]12[C@H](COC(N)=O)C3=C(C(=O)C(C)=C(N)C3=O)N1C[C@@H]1N[C@@H]12 | +!
COc1cccc(CN=C2Nc3cc(C)c(C)cc3NC23CCCCC3C)c1 (stereo unspecified) | i
O=C1Nc2ccccc2C1Cc1ccccc1F (stereo unspecified) | i
COc1cccc(NC(=O)c2ccc3noc(-c4ccc(Cl)cc4)c3c2)c1 | i
O=c1c2sccc2n2c(SCc3ccc(F)cc3Cl)nnc2n1CC1CCCO1 (stereo unspecified) | i
C#CCOc1cccc(C2CC(=O)Nc3c2c(C)nn3-c2nc3ccccc3s2)c1 (stereo unspecified) | i
CN1CCCC1CCOC(C)(c1ccccc1)c1ccc(Cl)cc1 (stereo unspecified) | +
COc1ccc(NC(=O)Nc2c(-c3cccnc3)[nH]c3ccccc23)cc1 | i
Cc1cc(-n2c(C)nc3ccccc3c2=O)ccc1NC(=O)C(C)Oc1cccc(Cl)c1 (stereo unspecified) | i
Cc1ccccc1-c1ccc(N2CCCC(C(=O)NC3CCCC3)C2)nn1 (stereo unspecified) | i
O=C(c1coc(-c2ccccc2)n1)N1CCCN(Cc2noc(-c3ccccc3)n2)CC1 | i
CCc1cc(Cl)c(OC)c(C(=O)NCC2CCCN2CC)c1O (stereo unspecified) | i
Cc1ccn2c(=O)c(-c3ccccc3)c(O)nc2c1 | i
CC(C)c1nnc(-c2ccc(S(=O)(=O)N3CCN(C(C)C)CC3)o2)o1 | i
O=C(Nc1ccc(Oc2ccccc2)cc1)C1Nc2ccccc2S(=O)(=O)N1 (stereo unspecified) | i
Cc1nc(-c2cccc(-c3noc(C(=O)NCCC4=CCCCC4)n3)c2)cs1 | i
SMILES | Anaer choline gr
Cc1nc(CN2C(=O)COc3ccc(S(=O)(=O)N4CCCC4)cc32)no1 | i
COc1ccc(CNC(=O)C2(C)CCCN(S(=O)(=O)c3cc(OC)ccc3OC)C2)cc1 (stereo unspecified) | i
O=C(CC1CC1)N1CCCN(Cc2noc(-c3ccccc3)n2)CC1 | +
CCc1ccc(NC(=O)Nc2c(-c3ccccc3)[nH]c3ccccc23)cc1 | +
Cc1ccc(C2C3=C(CCCC3=O)Nc3ccccc3N2C(=O)C(C)C)cc1 (stereo unspecified) | i
CN(C)CCCn1cc(C2=C(c3c[nH]c4ccccc34)C(=O)NC2=O)c2ccccc21 | +!
CCc1nnc(NC(=O)CCc2nc(CSc3nc4ccccc4[nH]3)no2)s1 | i
NC(N)=NC(=O)Cc1c(Cl)cccc1Cl | i
COc1ccccc1N1CCN(c2ccc(C(=O)N3CCc4ccccc43)nn2)CC1 | i
CC(C)CN1CCN(S(=O)(=O)c2ccc(-c3nnc(C(C)C)o3)o2)CC1 | +
Cc1noc(C)c1S(=O)(=O)N1CCC(CC(=O)NCc2ccccn2)CC1 | i
CN1CCN(CCNc2nc(C3CC3)nc3c2CCC3)CC1 | i
O=C(COc1cc(O)c2c(=O)cc(-c3ccccc3)oc2c1)N[C@@H](C(=O)O)c1ccccc1 | i
CCc1ccc(-c2ccc(=O)[nH]n2)cc1S(=O)(=O)N(Cc1ccccc1)Cc1ccccc1 | i
CCCCC/C=C\C/C=C\CCCCCCCC(=O)O | i
Nc1nc(Cl)nc2c1ncn2[C@@H]1O[C@H](CO)[C@@H](O)[C@@H]1F | +!
CC(C)=CCC/C(C)=C/CC/C(C)=C/CSCC(=O)O | +
CCCOc1ccc(C2NCCc3c2[nH]c2ccccc32)cc1OC (stereo unspecified) | i
COc1ccc2c(c1)c(C1=C(c3c[nH]c4ccccc34)C(=O)NC1=O)cn2CCCN(C)C | i
CCOc1cc(C2NCCc3c2[nH]c2ccc(Cl)cc32)ccc1O (stereo unspecified) | +
Cc1ccc(-c2noc3ncnc(NCCN(C)C4CCCCC4)c23)cc1 | i
CCCCC/C=C\C/C=C\C/C=C\CCCCCCC(=O)O | i
O=C(Nc1ccc(F)cc1F)c1nnc(C2CCN(C(=O)C3CCCCC3)CC2)s1 | i
COc1cccc(C2Nc3ccccc3-n3cc4c(=O)n(C)c(=O)n(C)c4c32)c1OC (stereo unspecified) | i
O=C(Cn1c(SCc2ccc(F)cc2)nc2cccnc21)Nc1cccc(F)c1 | i
SMILES | Anaer choline gr
Cn1cc(C2=C(c3cn(CCCSC(=N)N)c4ccccc34)C(=O)NC2=O)c2ccccc21 | i
Cc1nc(CN2C(=O)COc3ccc(S(=O)(=O)N4CCCCC4)cc32)no1 | i
CN(C(=O)CSc1nnc(-c2ccncc2)o1)c1ccccc1 | i
COC(=O)c1ccccc1NC(=O)CSc1ncc(S(=O)(=O)c2ccc(OC)c(Cl)c2)c(=O)[nH]1 | i
COc1ccc(CNc2ccc(C(=O)N3CCc4ccccc43)nn2)cc1 | +
COc1cccc(C2Nc3ccccc3-n3c(-c4ccccc4)c4c(=O)n(C)c(=O)n(C)c4c32)c1O (stereo unspecified) | i
COc1ccc2[nH]c3c(c2c1)CCNC3c1cccc(O)c1 (stereo unspecified) | i
CC(C)c1nnc(-c2ccc(S(=O)(=O)N3CCCC3)o2)o1 | i
CCN1CCCC1CNC(=O)c1c(O)c(Cl)cc(Cl)c1OC (stereo unspecified) | i
Cc1cc(C(=O)NCCN2CCOCC2)on1 | i
Clc1cccc(-c2noc3ncnc(NCc4ccc5c(c4)OCO5)c23)c1 | i
CCc1ccc(-c2[nH]c3ccccc3c2NC(=O)Nc2cccc(C(=O)OC)c2)cc1 | i
O=C1COc2ccc(C(=O)Nc3ccc(F)cc3)cc2N1 | i
CCCCC/C=C\C/C=C\C/C=C\CCCCC(=O)O | +
CN1C(=O)Cc2cc(S(=O)(=O)N3CCN(c4nc5ccccc5n5cccc45)CC3)ccc21 | i
CCOc1cccc(C2Nc3c(C)cc(C)cc3[C@H]3OCCC[C@@H]23)c1OC (stereo partly specified) | i
